Screening data deposited in PubChem BioAssay by National Center for Advancing Translational Sciences (NCATS).
Hits are enriched below; roughly 8.8% of the tested compounds scored in any of these assays.
HTT aggregate – mutant huntingtin aggregation inhibition; AID 1688; Potency, µM (highest dose often 46.1 µM), for inactives: at the top dose activity change, negative = inhibition, most hits filed as inhibitors; 1.1% of 220,000 active; PC12 HttQ103-GFP aggregates, Acumen cytometry, 40 h; active means well fitted curve in the direction sought with a large enough effect; inconclusive means small, poorly fitted or top-dose-only effect, or another doubt; inactive means no such curve, though single readings can be large; an effect the other way counts as inactive or inconclusive; further: on the % scale 0 is the no-effect control and ±100 the full control effect; nearly all actives have a fitted effect of over 60% in size
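PC12 cells stably carrying ecdysone-inducible HTT exon 1 Q103–GFP were induced with tebufenozide (100 nM final) and treated with library compounds in titration. GFP aggregates in lysates were counted by laser scanning cytometry.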
HPGD block – blocks human HPGD enzyme activity; purified HPGD, NADH fluorescence kinetic, PGE2 substrate; P15428; Potency, µM, for inactives: top-dose activity change, negative = inhibition, hits mostly inhibitors; 4.3% of 150,000 active; further: on the % scale 0 is the no-effect control and ±100 the full control effect
Target sequence (P15428 whole entry, looked up): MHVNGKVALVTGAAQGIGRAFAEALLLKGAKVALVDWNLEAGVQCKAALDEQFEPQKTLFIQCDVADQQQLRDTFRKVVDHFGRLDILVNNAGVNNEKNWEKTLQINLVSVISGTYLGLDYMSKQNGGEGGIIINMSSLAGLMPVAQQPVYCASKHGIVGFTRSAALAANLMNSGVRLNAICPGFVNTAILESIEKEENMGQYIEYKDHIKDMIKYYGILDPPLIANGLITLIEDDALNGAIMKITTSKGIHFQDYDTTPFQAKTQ
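NADH formation kinetics: reaction with 30 uM PGE2 and 1 mM NAD+ (final), 20 nM enzyme, Tris-HCl pH 8 with Tween 20, after 15 min compound preincubation at room temperature. Fluorescence change, last versus first of five reads.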
Lamin A splicing – modulators of lamin A splicing. Potency, µM (highest dose often 46.1 µM), for the others: at the highest dose ratio change, negative = inhibition, actives largely listed as inhibitors. AID 1487. 0.01% of 200,000 active. HeLa LMNA splicing GFP/RFP minigene ratio, 48 h; active means well fitted inhibition curve with a large enough effect in the signal ratio, with a control signal flat, not every such curve was filed as active; inconclusive means small, poorly fitted or top-dose-only effect, or effect the other way, or a change in a side signal; the % refers to the signal ratio; further: on the % scale 0 is the no-effect control and ±100 the full control effect
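S3 HeLa stable clones carrying a lamin A-EGFP splicing minigene plus DsRed2 were seeded at 600 cells/well in Opti-MEM with 2% FBS, pin-dosed and incubated 48 h at 37°C. Acumen cytometry (488 nm) gave the GFP/RFP total-intensity ratio.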
ALDH1A1 inh – inhibitors of human aldehyde dehydrogenase 1A1. P00352. Purified ALDH1A1, NADH fluorescence, propionaldehyde substrate. Potency, µM (titrated, usually from 75.3 µM), without a hit: at the top dose activity, negative = inhibition, hits mostly inhibitors. 7.3% of 220,000 active. AID 1030;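 further: plate controls were no enzyme wells and a reference inhibitor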
HTT cytoprotect – cytoprotection in Huntington HTT-Q103 PC12 cell model; 0.14% of 230,000 active; PC12 HTT-Q103 induced, cytoprotection, ATP luminescence, 40 h; Potency, µM (titrated, usually from 56.4 µM), for the others: cytoprotection (ATP increase), most hits filed as activators; active means well fitted curve in the direction sought with a large enough effect; inconclusive means small, poorly fitted or top-dose-only effect, or another doubt; inactive means no such curve, though single readings can be large; an effect the other way counts as inactive or inconclusive; further: % of control where 0% means no effect; nearly all actives have a fitted effect of over 45% in size
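Rat PC12, Q103 Htt exon1-GFP fusion, ecdysone promoter; tebufenozide inducer 100 nM final; compound titration; qHTS, 1500 cells/well; ATPlite luminescent read.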
* marks the source's active call; other numbers are inactive results; u = inconclusive; x = no result shown; ! = not confirmed by another sample; [ ] = another dose, or the depositor's remark. Unless noted, the call rests on the fitted dose curve; in most records, active means well fitted inhibition curve with a large enough effect (not every such curve was filed as active); inconclusive means small, poorly fitted or top-dose-only effect, or another doubt; inactive means no such curve, though single readings can be large or run the other way. Potency means the concentration at half of the fitted maximal effect.

SMILES | HTT aggregate | HPGD block | Lamin A splicing | ALDH1A1 inh | HTT cytoprotect
CC(=O)Nc1ccc(OC(C)=O)cc1 | 10% | x | x | x | 10%
O=C1CNC(=O)/C1=C/c1ccc(Br)cc1 | 12%[9.22 µM] | x | x | x | 27%[10 µM]
O=C1C2C3C=CC(CO)(O3)C2C(=O)N1c1ccccc1-c1ccccc1 (configuration not stated) | u | 7.9µM* | 8% | 1.1µM* | -136%
Oc1cccc2ccc(SSc3ccc4cccc(O)c4n3)nc12 | x | 0.56µM* | x | 4µM* | -16%[10 µM]
CC[n+]1c(/C=C2/C=C(C)CC(C)(C)C2)sc2ccc(OC)cc21 | u | -26% | u | 8.9µM* | -1%
COc1ccc(Oc2cnn(-c3ccccc3)c(=O)c2Br)cc1 | 2% | x | x | 25µM* | -8%[10 µM]
O=C(NCC1CCCO1)/C(=C\c1ccco1)NC(=O)c1ccc(Cl)cc1 (configuration not stated) | 38%[9.22 µM] | x | x | u | u
Cc1cccc(NC(=O)COC(=O)CCc2ccc(S(=O)(=O)N3CCOCC3)cc2)c1C | 0%[9.22 µM] | x | x | 3.5µM* | -4%
CC(=O)Nc1ccc(NC(=O)c2ccc(NS(=O)(=O)c3cc(C(C)(C)C)cc(C)c3C)cc2)cc1 | 19% | -22% | u | -4% | x
CSCCC(NC(=O)c1cc(C)oc1C)C(=O)O (configuration not stated) | 13% | -7% | -3% | -3% | 1%
Cc1ccc(CNc2ncnc3cc(Cl)ccc23)o1 | 13µM* | -15% | u | -6% | -10%
COc1ccc2nc(SCC(=O)Nc3ccc(S(=O)(=O)Nc4onc(C)c4C)cc3)[nH]c2c1 | 3% | 18µM* | -6% | u | u
CS(=O)(=O)N1CCN(c2ccccc2NC(=O)C(c2ccccc2)c2ccccc2)CC1 | 1% | -9% | 3% | 6.3µM* | 3%
Oc1cc(O)cc(/C=C\c2ccc(O)c(O)c2)c1 | x | x | x | x | -32%[1.9 µM]
N#Cc1c(/N=C/c2cccs2)sc2c1CCCCC2 | -3% | u | 9% | u | -66%
CNc1ccc(O)cc1 | x | 13µM* | x | 2.2µM* | -103%
CN(C)S(=O)(=O)c1ccc(C(=O)NC2CCCc3ccccc32)cc1 (configuration not stated) | -4% | x | x | 20µM* | u
CN[C@H]1CCc2cc(OC)c(OC)c(OC)c2-c2ccc(N[C@@H]3CCCCNC3=O)c(=O)cc21 | x | -9% | x | -8% | -266%
Cc1ccc(-c2[nH]ncc2/C=N/n2c(COc3ccccc3)nc3ccccc3c2=O)cc1 | 3% | -15% | u | 2% | -23%[10 µM]
CCOC(=O)N1CCN(C(=O)CSc2ccc(-c3ccc(OC)cc3)nn2)CC1 | -12% | x | 3%[46 µM] | -4% | -85%
O=C(O)CP(=O)(O)O | 26% | 32µM*! | u | 8% | u
CCC(C)(C)NC(=O)C(c1cccn1C)N(C(=O)Cn1nnc2ccccc21)c1ccc(OC)cc1OC (configuration not stated) | -4% | -1% | -8% | 11µM* | -7%[10 µM]
Fc1ccccc1/C=C1\CCCC2=C1NC(=S)NC2c1ccccc1F (configuration not stated) | u | x | u | 0.79µM* | -40%
Cc1ccc(NC(=O)CNc2ccc(N3CCOCC3)cc2)cc1S(=O)(=O)N(C)C | -4% | x | -2%[46 µM] | 10µM* | 14%[10 µM]
O=C1CCCC=C1[C@H](O)c1ccc([N+](=O)[O-])cc1 | x | x | x | -4%[13.5 µM] | -10%[10 µM]
CCOc1ccc(NC(=O)C2CCC(N3C(=O)C4CC=CCC4C3=O)CC2)cc1 (configuration not stated) | 2% | -19% | u | 4µM* | -29%
CCOC(=O)c1c(-c2ccc(C)s2)csc1N | 8% | x | x | 3.2µM* | -45%
CCNc1ncc2nc(-c3cccs3)c(=O)n(Cc3cccs3)c2n1 | x | x | u | u | -40%
